Screening results from PubChem BioAssay.
Rab9 promoter act = qHTS Assay for Rab9 Promoter Activators; AID 485297, 2010; hit rate 2.8% among 320,000; Potency, µM (doses to about 9.22 µM), for the others: at the highest dose activation, negative = inhibition, actives largely listed as activators; Huh7 Rab9 promoter-luciferase reporter, luminescence, 24 h; also: % of control where 0% means no effect; nearly all actives have a fitted effect of over 60% in size
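Using Huh7 cells stably transfected with Rab9 promoter–luciferase, compounds were incubated 24 h at 37 °C, 5% CO2; luciferase luminescence was read 10 min after reagent addition.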
FLuc modulator = qHTS profiling assay for firefly luciferase inhibitor/activator using purifed enzyme and Km concentrations of substrates (counterscreen for miR-21 project). Luciferin 4-monooxygenase (Photinus pyralis), P08659. purified FLuc, Km substrates, luminescence inhibition. Potency, µM (series often up to 57.5 µM), without a hit: top-dose activity change, negative = inhibition, usual class: inhibitors. hit rate 6.9% among 360,000;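 also: plate controls were vehicle for no effect and reference inhibitor for full effect; nearly all actives have a fitted effect of over 55% in size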
Target sequence (P08659 whole entry, looked up): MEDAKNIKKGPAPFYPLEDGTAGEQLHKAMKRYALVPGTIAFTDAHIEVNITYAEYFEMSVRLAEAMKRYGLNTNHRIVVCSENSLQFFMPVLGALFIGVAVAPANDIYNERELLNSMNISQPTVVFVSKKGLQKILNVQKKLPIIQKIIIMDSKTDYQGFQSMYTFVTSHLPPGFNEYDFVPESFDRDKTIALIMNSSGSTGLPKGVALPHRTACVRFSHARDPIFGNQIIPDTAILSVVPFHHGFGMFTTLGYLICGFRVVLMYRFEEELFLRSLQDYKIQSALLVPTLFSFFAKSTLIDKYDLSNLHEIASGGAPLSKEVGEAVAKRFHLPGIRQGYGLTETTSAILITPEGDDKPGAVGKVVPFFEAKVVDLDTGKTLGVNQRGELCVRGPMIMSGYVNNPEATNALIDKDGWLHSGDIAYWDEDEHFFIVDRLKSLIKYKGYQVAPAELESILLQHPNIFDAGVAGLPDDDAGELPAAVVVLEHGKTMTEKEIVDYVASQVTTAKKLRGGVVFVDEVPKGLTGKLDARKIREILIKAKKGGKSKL
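Purified P. pyralis luciferase (10nM final) with 10uM D-luciferin and 10uM ATP (Km levels) in 50mM Tris acetate pH 7.5, 10mM Mg acetate, 0.01% Tween-20, 0.05% BSA; qHTS 6-point titration, ~60 µM downward; luminescence read.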
NPC1 prom act = qHTS Assay for NPC1 Promoter Activators; AID 485313, 2010; Huh7 NPC1 promoter luciferase reporter, 24 h; Potency, µM (series often up to 9.22 µM), for the others: top-dose activation, usual class: activators; hit rate 2.4% among 320,000; also: % of control where 0% means no effect; nearly all actives have a fitted effect of over 60% in size
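Cells: Huh7 expressing luciferase under the NPC1 promoter, 1500/well. Seeded 2 h, compound added, incubated 24 h at 37 °C. Luciferase reagent, 10 min ambient, then luminescence.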
KinaseGlo FLuc = Counterscreen for Luciferase (Kinase-Glo TM) Inhibition; Luciferin 4-monooxygenase (Photuris pensylvanica), Q27757; Kinase-Glo luciferase, ATP luminescence, 8 min; Potency, µM (series often up to 38.3 µM), without a hit: at the highest dose activity change, negative = inhibition, hits mostly inhibitors; hit rate 0.28% among 200,000; also: % is scaled to controls: 0 for no effect and ±100 for the full control effect; nearly all actives have a fitted effect of over 60% in size
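Compound is pinned into ATP-containing buffer (10 uM ATP, imidazole pH 7.2, 7 mM MgCl2). Kinase-Glo luciferase reagent is then added. Light output is recorded following an 8-min room-temperature incubation.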
ELG1 genotox = qHTS screen for small molecules that induce genotoxicity in human embryonic kidney (HEK293T) cells expressing luciferase-tagged ELG1 | HEK293T ELG1-luciferase reporter, luminescence, 16 h | Potency, µM (doses to about 46 µM), for the others: top-dose activity change, positive = activation, hits mostly activators | hit rate 1.3% among 330,000 | AID 504466, 2011; also: % of control where 0% means no effect; nearly all actives have a fitted effect of over 60% in size
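HEK293T cells expressing luciferase-tagged ELG1 were exposed to compound or DMSO vehicle for 16 hr at 37 °C and 5% CO2. Luciferase activity was then measured with ONE-Glo after 30 min at room temperature.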
SMN2 splice enh = qHTS Assay for Enhancers of SMN2 Splice Variant Expression; HEK293 SMN2-luciferase splicing reporter, luminescence, 30-36 h; Potency, µM (top dose mostly 46.1 µM), inactives show at the highest dose activity change, positive = activation, usual class: activators; hit rate 2.8% among 210,000; AID 1458, 2008; also: % of control where 0% means no effect; nearly all actives have a fitted effect of over 55% in size
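qHTS luciferase splicing reporter: luminescence rises when SMN2 exon 7 is included in transfected HEK293 cells. Compound exposure lasted 30-36 h at 37C, with 4.5 mM final sodium butyrate as control, followed by a ONE-Glo read.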
Active calls of the source: *; [ ] = dose if it differs, or a comment. Shown are actives, neighbours in structure and some others; about 7.3% of the full set was active somewhere. Calls follow the shape of the dose curve; as a rule, active = well fitted curve in the direction sought with a large enough effect; inconclusive = small, poorly fitted or top-dose-only effect, or another doubt; inactive = no such curve, though single readings can be large; an effect the other way counts as inactive or inconclusive. Potency is read from the fitted curve at half-maximal effect.

COc1cc(/C=C2\C(=O)NN(c3ccccc3)C2=O)cc([N+](=O)[O-])c1O was read as Rab9 promoter act 8.9%, FLuc modulator inconclusive, NPC1 prom act -4.1%, KinaseGlo FLuc -4.7%, ELG1 genotox 6.8% and SMN2 splice enh 3.3%.
O=C(Nc1nnc(Cc2ccccc2)s1)c1ccco1 was read as Rab9 promoter act inconclusive, FLuc modulator 16.9µM*, NPC1 prom act inconclusive, KinaseGlo FLuc 14.7%, ELG1 genotox 16.4µM* and SMN2 splice enh inconclusive.
Screening CC(C)(C)c1ccc(SCCc2cccnc2)cc1 returned Rab9 promoter act 3.55µM*, FLuc modulator 5.36µM*, NPC1 prom act 2µM* and ELG1 genotox inconclusive.
`COc1ccc(C(=O)COc2cccc(NC(=O)c3ccco3)c2)cc1` gave Rab9 promoter act -1.0%, FLuc modulator 15.1µM*, NPC1 prom act -1.8%, KinaseGlo FLuc 8.8%, ELG1 genotox -6.9% and SMN2 splice enh -9.8%.
For Cc1cc(C)c(N=Cc2c(O)c3ccccc3oc2=O)c(C)c1 the results were Rab9 promoter act 1.8%, FLuc modulator 3.79µM*, NPC1 prom act 16.8% and ELG1 genotox inconclusive.
Screening CC(C)n1nnnc1SCC(=O)N1N=C(c2cccs2)CC1c1cccs1 (stereo not drawn) returned Rab9 promoter act inconclusive, FLuc modulator 23.9µM*, NPC1 prom act 28.9% and ELG1 genotox 15.8%.
For Cn1c(NC(=O)/C=C/c2ccco2)cc(=O)n(C)c1=O the results were Rab9 promoter act 26.1%, FLuc modulator inconclusive, NPC1 prom act 15.0%, KinaseGlo FLuc -9.1%, ELG1 genotox 7.9% and SMN2 splice enh -3.2%.
Screening CC(C)[C@@H](CC(=O)N[C@@H]1CCNC[C@H]1C(=O)N[C@H](CC(=O)N[C@@H](CCC(=O)O)CC(=O)O)Cc1ccccc1)NC(=O)C[C@H](CO)NC(=O)[C@@H]1CCCC[C@H]1N returned KinaseGlo FLuc -9.3% and SMN2 splice enh 16.7%.
Fc1ccc([C@H]2CCNC[C@H]2COc2ccc3c(c2)OCO3)cc1 was read as KinaseGlo FLuc 2.3%.
Screening Cc1ccc(C(=O)O/N=C(\N)c2cccnc2)cc1[N+](=O)[O-] returned Rab9 promoter act 1.9%, FLuc modulator 12µM*, NPC1 prom act 9.6%, KinaseGlo FLuc -4.2%, ELG1 genotox inconclusive and SMN2 splice enh inconclusive.
Screening COc1ccc(/C=C/C(=O)NC(=S)Nc2ccc(S(=O)(=O)Nc3cc(C)on3)cc2)cc1 returned Rab9 promoter act -0.7%, FLuc modulator 15.1µM*, NPC1 prom act -7.4% and ELG1 genotox 4.2%.
Screening O=C(Cn1ccc([N+](=O)[O-])n1)N1CCCCCC1 returned Rab9 promoter act 0.1%, FLuc modulator -2.6%, NPC1 prom act 0.4%, KinaseGlo FLuc 1.5%, ELG1 genotox 1.5% and SMN2 splice enh 8.8%.
`COc1ccc(OC)c(NC(=O)Nc2ccc3c(c2)CCC3)c1` gave Rab9 promoter act 0.7%, FLuc modulator 26.9µM*, NPC1 prom act 2.3% and ELG1 genotox -4.7%.
For CN(CC(=O)Nc1ccc(F)cc1)C(=O)c1cc(-c2ccco2)nc2ccccc12 the results were Rab9 promoter act 10.3%, FLuc modulator inconclusive, NPC1 prom act -1.5% and ELG1 genotox -37.0%.
`CSc1ccccc1OCc1cc(C(=O)NCCC2CCCCO2)no1` (stereo not drawn) gave Rab9 promoter act 14.4%, FLuc modulator inconclusive, NPC1 prom act inconclusive and ELG1 genotox 7.7%.
For O=C(Nc1ccc2oc(-c3ccc(Cl)c(Cl)c3)nc2c1)c1ncn[nH]1 the results were Rab9 promoter act 0.708µM*, FLuc modulator inconclusive, NPC1 prom act 0.501µM*, KinaseGlo FLuc 3.1%, ELG1 genotox inconclusive and SMN2 splice enh -21.8%.
`CN1c2ccccc2-c2nc(SCC(=O)Nc3ccccc3)ncc2S1(=O)=O` gave FLuc modulator -10.1%.
For CC1=NOC(=O)/C1=C\c1ccc(-c2ccc(Cl)cc2Cl)o1 the results were Rab9 promoter act -2.2%, FLuc modulator 5.36µM*, NPC1 prom act -13.3%, KinaseGlo FLuc -8.1%, ELG1 genotox -0.1% and SMN2 splice enh -7.4%.
For Cc1nnc(NC(=O)c2cccc(Br)c2)s1 the results were Rab9 promoter act 4.9%, FLuc modulator inconclusive, NPC1 prom act 22.5%, KinaseGlo FLuc 2.3%, ELG1 genotox inconclusive and SMN2 splice enh -8.9%.
Screening COc1ccc2c(c1)C(c1cc(OC)c(OC)c(OC)c1)CC(=O)O2 (stereo not drawn) returned KinaseGlo FLuc 4.2%[39.9 µM].
`Nc1ccn(Cc2ccccc2)n1` gave Rab9 promoter act -1.2%, FLuc modulator inconclusive, NPC1 prom act -4.6%, KinaseGlo FLuc -0.4%, ELG1 genotox -8.6% and SMN2 splice enh -5.1%.
For Cc1nn2cc(-c3ccc(Cl)cc3)nc2s1 the results were Rab9 promoter act 0.316µM*, FLuc modulator 1.2µM*, NPC1 prom act 0.316µM*, KinaseGlo FLuc -8.8%, ELG1 genotox 0.517µM* and SMN2 splice enh 3.55µM*.
Screening COc1ccc(S(=O)(=O)N2CCN(Cc3nc4ccc(C)cc4o3)CC2)cc1 returned FLuc modulator -14.7%.
For O=C(OCC(=O)N1CCCc2ccccc21)c1ccccc1[N+](=O)[O-] the results were Rab9 promoter act inconclusive, FLuc modulator 15.1µM*, NPC1 prom act inconclusive and ELG1 genotox inconclusive.
`COc1ccc(C(=O)Nc2ccc3c(c2)Cc2ccccc2-3)cc1` gave Rab9 promoter act -0.1%, FLuc modulator 3.0%, NPC1 prom act -0.5%, KinaseGlo FLuc -1.1%, ELG1 genotox 2.0% and SMN2 splice enh -18.2%.
COc1ccc(-c2coc3c2c(C)cc2oc(=O)c(CC(=O)O)c(C)c23)cc1 was read as FLuc modulator 7.57µM* and SMN2 splice enh 15.6%.
`COc1ccc(C2CC(=O)N(C)c3ccccc3S2)cc1` (stereo not drawn) gave Rab9 promoter act 8.7%, FLuc modulator 23.9µM*, NPC1 prom act 0.2%, KinaseGlo FLuc 1.1%, ELG1 genotox 18.3µM* and SMN2 splice enh 16.8%.
`Cc1nn(C(=O)c2cc3sccc3[nH]2)c(C)c1C` gave Rab9 promoter act inconclusive, FLuc modulator 3.01µM*, NPC1 prom act inconclusive, KinaseGlo FLuc 1.3%, ELG1 genotox 15.9% and SMN2 splice enh inconclusive.
O=C(CC1(O)C(=O)N(CCc2ccccc2)c2ccc(Br)cc21)c1ccc(F)cc1 (stereo not drawn) was read as FLuc modulator -5.8% and SMN2 splice enh -18.7%.
Cc1cccc(Nc2nc(-c3c(C)nc4ccccn34)cs2)c1 was read as Rab9 promoter act -20.5%, FLuc modulator inconclusive, NPC1 prom act -23.7%, KinaseGlo FLuc -4.7%, ELG1 genotox -15.1% and SMN2 splice enh -38.1%.
